Measurements as given in publication PMC5540273 (PLoS ONE, 2017).

tested on: SBK1; conditions: concentration: 1 μM, replicates: in singlicate; n = 1
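Note: KINOMEscan kinase panel screen.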

In order of falling “%Inh” value:
1. Cn1cncc1-c1cc2c(Nc3ccc(OCc4ccccc4)cc3)ncnc2cn1 [GW281179]  36%
2. Nc1nccc(-c2c(-c3ccc(F)cc3)ncn2C2CCN(Cc3ccccc3)CC2)n1 [SB-219980]  35%
3. CSc1ccc(-c2nc3n(c2-c2ccncc2)CCC3)cc1 [SKF-105561]  30%
4. Cc1nccc(-c2c(-c3ccc(F)cc3)ncn2CCCN2CCOCC2)n1.Cl [SB-282975]  29%
5. O=c1cc(N2CCOCC2)nc2n(Cc3cccc(Cl)c3Cl)c3ccccc3n12 [GSK2299009]  28%
6. CNCc1ccc2nc(NC(=O)c3ccc(C(C)(C)C)cc3)cn2c1  27%
7. Cl.Cl.Cl.N#Cc1ccc(CCNc2nccc(-c3cccc(CN4CCNCC4)c3)n2)cc1 [GSK2137462]  24%
8. CS(=O)(=O)CCNCc1nc(-c2ccc3ncnc(Nc4ccc(OCc5ccccc5)c(Cl)c4)c3c2)cs1.Cl [GW582764]  23%
9. COc1cccc(CNC(=O)NC2CCN(c3ccnc(Nc4ccc(F)cc4)n3)C2)c1 (stereo not drawn) [GSK1379723]  22%
10. Fc1ccc(-c2nc3n(c2-c2ccncc2)CCS3)cc1 [GI98581]  21%
11. COC(=O)c1cccc(NC(=O)NC2CCN(c3ccnc(Nc4ccc(F)cc4)n3)C2)c1 (stereo not drawn) [GSK1379725]  17%
12. CC(C)c1cc(-c2ccc3c(N)n[nH]c3c2)nc(N)n1 [GSK2250882]  16%
13. COC(=O)C(Cc1ccccc1)NC(=O)NC1CCN(c2ccnc(Nc3ccc(F)cc3)n2)C1 (stereo not drawn) [GSK1379714]  13%
14. Fc1ccc(-c2nn3cccc(F)c3c2-c2ccncc2)cc1 [GW475620]  12%
15. Nc1ncnc2occ(-c3ccc4c(c3)CCN4C(=O)Cc3cc(F)ccc3F)c12 [GSK2645446]  10%
16. CCn1c(-c2ccccc2)nc2cnccc21 [SB-733416]  9%
17. Cc1cccc2c(-c3ccncn3)c(-c3ccc(F)cc3)nn12 [GW515532]  9%
18. COc1cccc(NC(=O)Nc2ccc(C)c(-c3ccc(C(=O)Nc4ccncc4)cc3)c2)c1 [GSK1398474]  8%
19. COc1ccc(Nc2nccc(N3CCC(NC(=O)C(C)c4ccc(Cl)cc4)CC3)n2)cc1 (stereo not drawn) [GSK1379812]  6%
20. Cc1ccc(NC(=O)Nc2ccccc2)cc1-c1ccc(C(=O)Nc2ccncc2)cc1 [GSK1398471]  5%
21. CNc1nc(-c2ccc3c(N)n[nH]c3c2)cc(N2C[C@@H](C(=O)NC3CCCCC3)OC[C@H]2C)n1 [GSK2375584]  0%
22. COc1ccc(Nc2nccc(N3CCC(NC(=O)C(C)c4ccc(Cl)cc4)C3)n2)cc1 (stereo not drawn) [GSK1379735]  0%
23. Cn1cnc2c(N)ncnc21 [SKF-97623]  0%
24. COC(=O)c1cccc(NC(=O)NC2CCN(c3ccnc(Nc4ccc(OC)cc4)n3)C2)c1 (stereo not drawn) [GSK1379746]  0%
25. CNC(=O)c1ccc(C)c(-n2c(C)cc(OCc3ccc(F)cc3F)c(Br)c2=O)c1  0%
26. CC(=O)c1c(C)c2cnc(Nc3ccc(N4CCNCC4)cn3)nc2n(C2CCCC2)c1=O  0%
27. COc1ccc(CSc2nnc(-c3ccc4c(c3)CCO4)o2)cc1  0%
28. COc1ccc(CSc2nnc(-c3ccc4nccn4c3)o2)cc1C(F)(F)F  0%
29. CN1c2ccc(-c3ccc(C(N)=O)cc3)cc2-c2[nH]ncc2S1(=O)=O  0%
30. O=C1NC(=O)C(c2ccc(Cl)cc2)=C1Nc1cccc(Cl)c1 [SB-317651]  0%
31. COc1ccc(Nc2nccc(NCCNC(=O)Nc3cc(C)ccc3C)n2)cc1 [GSK1379899]  0%
32. Fc1ccc(-c2nc[nH]c2-c2ccncc2)cc1 [SB-217360]  0%
33. COc1ccc(CSc2nnc(-c3ccc4ncsc4c3)o2)cc1C(F)(F)F  0%
34. CCCCc1nn2ncccc2c1-c1ccnc(NC2CC2)n1 [GW684374]  0%
35. CCc1ccc(-c2ccc3c(c2)-c2n[nH]cc2S(=O)(=O)N3C)cc1  0%
36. COc1ccc(-c2coc3ccc(-c4nnc(C)o4)cc23)cc1  0%

tested on: SGK2; conditions: concentration: 1 μM, replicates: in singlicate; n = 1

In order of rising “%Inh” value:
1. Nc1nccc(-c2c(-c3ccc(F)cc3)ncn2C2CCN(Cc3ccccc3)CC2)n1 [SB-219980]  0%
2. CNc1nc(-c2ccc3c(N)n[nH]c3c2)cc(N2C[C@@H](C(=O)NC3CCCCC3)OC[C@H]2C)n1 [GSK2375584]  0%
3. Cn1cnc2c(N)ncnc21 [SKF-97623]  0%
4. COC(=O)c1cccc(NC(=O)NC2CCN(c3ccnc(Nc4ccc(OC)cc4)n3)C2)c1 (stereo not drawn) [GSK1379746]  0%
5. CNC(=O)c1ccc(C)c(-n2c(C)cc(OCc3ccc(F)cc3F)c(Br)c2=O)c1  0%
6. CC(=O)c1c(C)c2cnc(Nc3ccc(N4CCNCC4)cn3)nc2n(C2CCCC2)c1=O  0%
7. COc1ccc(CSc2nnc(-c3ccc4c(c3)CCO4)o2)cc1  0%
8. COC(=O)C(Cc1ccccc1)NC(=O)NC1CCN(c2ccnc(Nc3ccc(F)cc3)n2)C1 (stereo not drawn) [GSK1379714]  0%
9. COc1ccc(Nc2nccc(NCCNC(=O)Nc3cc(C)ccc3C)n2)cc1 [GSK1379899]  0%
10. COc1ccc(Nc2nccc(N3CCC(NC(=O)C(C)c4ccc(Cl)cc4)CC3)n2)cc1 (stereo not drawn) [GSK1379812]  0%
11. Fc1ccc(-c2nc[nH]c2-c2ccncc2)cc1 [SB-217360]  0%
12. CS(=O)(=O)CCNCc1nc(-c2ccc3ncnc(Nc4ccc(OCc5ccccc5)c(Cl)c4)c3c2)cs1.Cl [GW582764]  0%
13. Cl.Cl.Cl.N#Cc1ccc(CCNc2nccc(-c3cccc(CN4CCNCC4)c3)n2)cc1 [GSK2137462]  0%
14. Nc1ncnc2occ(-c3ccc4c(c3)CCN4C(=O)Cc3cc(F)ccc3F)c12 [GSK2645446]  0%
15. COc1ccc(CSc2nnc(-c3ccc4ncsc4c3)o2)cc1C(F)(F)F  0%
16. CCCCc1nn2ncccc2c1-c1ccnc(NC2CC2)n1 [GW684374]  0%
17. CCc1ccc(-c2ccc3c(c2)-c2n[nH]cc2S(=O)(=O)N3C)cc1  0%
18. COc1ccc(-c2coc3ccc(-c4nnc(C)o4)cc23)cc1  0%
19. Cc1ccc(NC(=O)Nc2ccccc2)cc1-c1ccc(C(=O)Nc2ccncc2)cc1 [GSK1398471]  0%
20. CC(C)c1cc(-c2ccc3c(N)n[nH]c3c2)nc(N)n1 [GSK2250882]  0%
21. COc1cccc(NC(=O)Nc2ccc(C)c(-c3ccc(C(=O)Nc4ccncc4)cc3)c2)c1 [GSK1398474]  0%
22. COC(=O)c1cccc(NC(=O)NC2CCN(c3ccnc(Nc4ccc(F)cc4)n3)C2)c1 (stereo not drawn) [GSK1379725]  0%
23. COc1ccc(CSc2nnc(-c3ccc4nccn4c3)o2)cc1C(F)(F)F  4%
24. Fc1ccc(-c2nc3n(c2-c2ccncc2)CCS3)cc1 [GI98581]  6%
25. O=C1NC(=O)C(c2ccc(Cl)cc2)=C1Nc1cccc(Cl)c1 [SB-317651]  6%
26. CSc1ccc(-c2nc3n(c2-c2ccncc2)CCC3)cc1 [SKF-105561]  7%
27. CN1c2ccc(-c3ccc(C(N)=O)cc3)cc2-c2[nH]ncc2S1(=O)=O  8%
28. COc1cccc(CNC(=O)NC2CCN(c3ccnc(Nc4ccc(F)cc4)n3)C2)c1 (stereo not drawn) [GSK1379723]  8%
29. CCn1c(-c2ccccc2)nc2cnccc21 [SB-733416]  9%
30. Cn1cncc1-c1cc2c(Nc3ccc(OCc4ccccc4)cc3)ncnc2cn1 [GW281179]  10%
31. COc1ccc(Nc2nccc(N3CCC(NC(=O)C(C)c4ccc(Cl)cc4)C3)n2)cc1 (stereo not drawn) [GSK1379735]  11%
32. Fc1ccc(-c2nn3cccc(F)c3c2-c2ccncc2)cc1 [GW475620]  11%
33. CNCc1ccc2nc(NC(=O)c3ccc(C(C)(C)C)cc3)cn2c1  12%
34. Cc1cccc2c(-c3ccncn3)c(-c3ccc(F)cc3)nn12 [GW515532]  14%
35. Cc1nccc(-c2c(-c3ccc(F)cc3)ncn2CCCN2CCOCC2)n1.Cl [SB-282975]  27%
36. O=c1cc(N2CCOCC2)nc2n(Cc3cccc(Cl)c3Cl)c3ccccc3n12 [GSK2299009]  37%
